The results in this text go back to PubChem BioAssay.

Structures are written as SMILES. Unmarked numbers belong to inactive results. For some of these results: Entries with a potency or affinity are not part of this list. Activity calls are given as the source filed them. Unless noted, the rule behind the calls is not given here.

Assay [1] in a line: antimalarial activity against Dd2 strain (AID 2302;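 active = growth inhibition above 50% at the single 2 µM test dose, taken to imply half-maximal potency below 2 µM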;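 note: 0% = DMSO untreated growth and 100% = chloroquine plus artemisinin killed control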). The settings on record: P. falciparum Dd2 in RBCs, LDH growth readout, 72 h; at 2 µM; stronger effect = higher value.
Assay [2] can be described thus: human hepatoma cell viability loss – ATP luminescence, cytotoxicity control for P. falciparum antimalarial project, primary screen (AID 2303;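 active = inhibition above 50%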;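 note: 0% = DMSO wells and 100% = digitonin-killed cells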). The conditions noted are these: HepG2 viability, 24-48 h, at 10 µM, stronger effect = higher value.
The target in assay [3] is L-lactate dehydrogenase (Plasmodium falciparum (isolate CDC / Honduras)) (UniProt Q27743). Briefly: PfLDH activity inhibition – cell lysate, 3D7 strain, counter-screen for P. falciparum growth inhibition project (AID 2304).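 Note: 0% = vehicle and 100% = reference inhibitor.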 The settings on record: P. falciparum 3D7 crude extract, LDH APAD/NBT absorbance; at 2 µM; stronger effect = higher value.
Chain of L-lactate dehydrogenase (Plasmodium falciparum (isolate CDC / Honduras)) (Q27743 whole entry, looked up): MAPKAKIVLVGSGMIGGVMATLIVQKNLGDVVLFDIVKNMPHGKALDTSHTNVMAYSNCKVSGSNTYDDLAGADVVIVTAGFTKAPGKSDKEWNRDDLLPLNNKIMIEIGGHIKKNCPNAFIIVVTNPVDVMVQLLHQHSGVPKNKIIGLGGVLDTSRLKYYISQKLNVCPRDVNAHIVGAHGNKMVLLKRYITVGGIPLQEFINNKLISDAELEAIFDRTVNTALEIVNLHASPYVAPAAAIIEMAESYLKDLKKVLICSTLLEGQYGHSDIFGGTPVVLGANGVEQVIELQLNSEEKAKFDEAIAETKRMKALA
A short description of assay [4]: inhibition of 3D7 malaria parasite growth – strain 3D7 (AID 2306).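 Note: 0% = DMSO wells and 100% = chloroquine plus artemisinin control wells.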 The settings on record: P. falciparum 3D7 erythrocytic growth, LDH absorbance, 72 h; at 2 µM; stronger effect = higher value.
Assay [5] addresses Calcium-dependent protein kinase 1 (Plasmodium falciparum (isolate 3D7)) (UniProt P62344). The assay can be described thus: PfCDPK1 kinase inhibitors, biochemical, TCAMS library (AID 1159585; cut-off not given, nearly all actives have IC50 up to about 0.98 µM;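 note: inhibitors leave more ATP so luminescence rises with inhibition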). The conditions noted are these: recombinant PfCDPK1, Kinase-Glo ATP depletion luminescence.
Assay [6] concerns the target Plasmodium falciparum protein kinase 6 (PK6, PF3D7_1337100) (UniProt Q8IDW1). Briefly: PfPK6 kinase inhibitors, biochemical, TCAMS library (AID 1159586). The conditions noted are these: recombinant PfPK6, Kinase-Glo ATP depletion luminescence.
Assay [7] has as its target Protein kinase 7 (PK7), Plasmodium falciparum 3D7 (PF3D7_0213400) (UniProt Q7YTF7). The assay can be described thus: inhibition of Plasmodium PK7 catalytic activity – biochemical, TCAMS antimalarial set, Kinase-Glo luminescence (AID 1159587). The conditions noted are these: recombinant PfPK7, Kinase-Glo ATP depletion luminescence.
For assay [8], the target named is Calcium-dependent protein kinase 4 (Plasmodium falciparum (isolate 3D7)) (UniProt Q8IBS5). Briefly: PfCDPK4 kinase inhibitors, biochemical, TCAMS library (AID 1159588; cut-off not given, nearly all actives have IC50 up to about 0.91 µM). The conditions noted are these: recombinant PfCDPK4, Kinase-Glo ATP depletion luminescence.
Chain of Calcium-dependent protein kinase 4 (Plasmodium falciparum (isolate 3D7)) (Q8IBS5 whole entry, looked up): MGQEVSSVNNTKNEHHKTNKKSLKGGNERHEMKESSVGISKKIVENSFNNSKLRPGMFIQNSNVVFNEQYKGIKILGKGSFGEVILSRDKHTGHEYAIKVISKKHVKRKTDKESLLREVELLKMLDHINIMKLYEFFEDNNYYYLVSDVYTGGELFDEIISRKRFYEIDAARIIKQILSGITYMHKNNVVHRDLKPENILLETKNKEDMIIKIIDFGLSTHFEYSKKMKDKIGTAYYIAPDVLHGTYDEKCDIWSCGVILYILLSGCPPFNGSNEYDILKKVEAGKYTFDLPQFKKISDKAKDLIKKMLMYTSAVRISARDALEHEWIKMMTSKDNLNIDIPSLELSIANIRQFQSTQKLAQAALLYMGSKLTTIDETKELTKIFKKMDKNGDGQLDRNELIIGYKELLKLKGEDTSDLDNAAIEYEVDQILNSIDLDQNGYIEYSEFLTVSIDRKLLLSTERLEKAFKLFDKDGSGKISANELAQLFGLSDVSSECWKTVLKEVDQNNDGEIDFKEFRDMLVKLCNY

Chain of Plasmodium falciparum protein kinase 6 (PK6, PF3D7_1337100) (Q8IDW1 1-305): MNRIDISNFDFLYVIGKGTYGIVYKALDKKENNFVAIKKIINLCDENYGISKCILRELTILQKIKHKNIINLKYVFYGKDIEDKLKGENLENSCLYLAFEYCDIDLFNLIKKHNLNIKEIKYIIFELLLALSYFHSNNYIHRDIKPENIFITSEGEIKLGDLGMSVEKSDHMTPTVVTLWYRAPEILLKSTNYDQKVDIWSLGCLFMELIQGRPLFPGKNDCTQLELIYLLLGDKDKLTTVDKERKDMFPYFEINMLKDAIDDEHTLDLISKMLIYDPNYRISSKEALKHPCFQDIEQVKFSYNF
Chain of Calcium-dependent protein kinase 1 (Plasmodium falciparum (isolate 3D7)) (P62344 whole entry, looked up): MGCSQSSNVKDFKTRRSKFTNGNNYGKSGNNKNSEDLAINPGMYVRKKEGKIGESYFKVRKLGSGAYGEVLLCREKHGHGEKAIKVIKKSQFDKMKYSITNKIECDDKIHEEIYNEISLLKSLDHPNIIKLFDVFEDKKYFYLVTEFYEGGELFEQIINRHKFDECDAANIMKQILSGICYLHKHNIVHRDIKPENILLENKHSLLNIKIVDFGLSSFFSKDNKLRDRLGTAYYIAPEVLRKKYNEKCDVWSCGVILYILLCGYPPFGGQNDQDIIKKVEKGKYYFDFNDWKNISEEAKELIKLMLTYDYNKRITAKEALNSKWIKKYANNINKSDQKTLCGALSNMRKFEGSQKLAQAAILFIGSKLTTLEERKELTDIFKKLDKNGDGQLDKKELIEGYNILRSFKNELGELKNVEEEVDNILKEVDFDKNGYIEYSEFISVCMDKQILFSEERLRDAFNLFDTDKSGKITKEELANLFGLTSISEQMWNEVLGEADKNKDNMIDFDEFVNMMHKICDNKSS
Chain of Protein kinase 7 (PK7), Plasmodium falciparum 3D7 (PF3D7_0213400) (Q7YTF7 1-343): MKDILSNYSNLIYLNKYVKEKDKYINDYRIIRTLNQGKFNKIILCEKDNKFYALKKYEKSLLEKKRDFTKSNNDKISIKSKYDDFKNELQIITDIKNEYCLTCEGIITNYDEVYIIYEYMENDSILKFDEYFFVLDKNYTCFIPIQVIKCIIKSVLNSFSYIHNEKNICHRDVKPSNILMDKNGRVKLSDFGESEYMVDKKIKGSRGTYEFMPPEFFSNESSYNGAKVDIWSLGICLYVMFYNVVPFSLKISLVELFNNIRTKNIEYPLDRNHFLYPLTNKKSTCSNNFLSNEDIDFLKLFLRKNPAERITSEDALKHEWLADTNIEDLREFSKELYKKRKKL

As for `Cc1cc(CN2CCC(N3CC(c4ccccc4)(c4ccccc4)OCC3=O)C2)ccc1O` (stereo not given), the growth inhibition in assay [1] was 52% (active); in assay [4] it was 89% (active). Moreover, the inhibition in assay [2] and in assay [3] was 3% throughout. In addition, the result in assay [5], in assay [6], in assay [7] and in assay [8] was inactive.
Consider `Nc1n[nH]c(-c2ccccc2Nc2ccnc3cc(-c4nccs4)ccc23)n1`, for which the growth inhibition is 94% (active) in assay [1] and 100% (active) in assay [4]. In addition, the inhibition in assay [2] was 98% (active); in assay [3], -2%. In addition, the result in assay [5], in assay [6], in assay [7] and in assay [8] was inactive.
`Cc1cc(S(=O)(=O)N2CCCCC(c3ccc(C(F)(F)F)cc3)=N2)c(Cl)cc1Cl`: the growth inhibition in assay [1] and in assay [4] was 97% (active) in each case. The inhibition was 17% in assay [2] and 0% in assay [3]. The result in assay [5], in assay [6], in assay [7] and in assay [8] was inactive.
Regarding `O=C1NC(C(=O)Nc2ccccc2)C(c2ccccc2)S1` (stereo not given), the growth inhibition in assay [1] was 99% (active); in assay [4], 95% (active). For the same compound, the inhibition in assay [2] is -4%; in assay [3], -1%. The result in assay [5], in assay [6], in assay [7] and in assay [8] was inactive.
Regarding `Cc1cccc2[nH]c(-c3ccc(-c4cccc(NC(=O)Nc5ccc6c(c5)OCO6)c4)cc3)nc12`, the growth inhibition in assay [1] is 39%; in assay [4] it was 100% (active). For the same compound, the inhibition was 28% in assay [2] and -8% in assay [3]. Besides, the outcome in assay [5], in assay [6], in assay [7] and in assay [8] was inactive.
In the case of `O=C(Nc1ccncc1)Nc1ccc2c(c1)CCN(C1CCC1)CC2`, the growth inhibition in assay [1] is 4%; in assay [4], 87% (active). In addition, the inhibition in assay [2] is -1%; in assay [3], 4%. Moreover, the result in assay [5], in assay [6], in assay [7] and in assay [8] was inactive.
For the compound `CCN(CC)CCN(Cc1ccc(-c2ccc(C(F)(F)F)cc2)cc1)C(=O)Cn1c(CCc2ccc(F)c(F)c2)cc(=O)c2ccccc21`, the figures for the growth inhibition in assay [1] and in assay [4] were 26% and 95% (active), respectively. Besides, the inhibition in assay [2] was 23%; in assay [3], -1%. The outcome in assay [5], in assay [6], in assay [7] and in assay [8] was inactive.
As to `O=C(NC1CCN(Cc2ccccc2)CC1)c1csc2nc(-c3ccc(Cl)cc3)cn12`, the values for the growth inhibition in assay [1] and in assay [4] were 14% and 98% (active), respectively. For the same compound, the values for the inhibition in assay [2] and in assay [3] were 19% and -10%, respectively. Moreover, the outcome in assay [5], in assay [6], in assay [7] and in assay [8] was inactive.
For `CCN1CCCC(Nc2ccnc3cc4ccccc4cc23)C1` (stereo not given), the growth inhibition in assay [1] is 100% (active); in assay [4] it was 101% (active). Besides, the inhibition was 38% in assay [2] and 2% in assay [3]. The outcome in assay [5], in assay [6], in assay [7] and in assay [8] was inactive.
Turning to `CC(C)CN(c1nc(C(=O)NNC(=O)[C@H](CC2CC2)NC(=O)c2cc3cc(OCCN(C)C)ccc3o2)cs1)C1CC1`, the growth inhibition in assay [1] was 97% (active); in assay [4] it was 87% (active). The inhibition is -5% in assay [2] and -4% in assay [3]. For the same compound, the result in assay [5], in assay [6], in assay [7] and in assay [8] was inactive.
Regarding `Cc1c(S(=O)(=O)Nc2ccc3ccn(CCN(C)C)c3c2)sc2ccc(Cl)cc12`, the growth inhibition was 94% (active) in assay [1] and 98% (active) in assay [4]. For the same compound, the inhibition in assay [2] is 15%; in assay [3], 0%. The outcome in assay [5], in assay [6], in assay [7] and in assay [8] was inactive.
As to `Cn1c(CN2CCC(N3CCc4cc(NC(=O)c5ccco5)ccc43)C2)cc2ccccc21` (stereo not given), the growth inhibition is 92% (active) in assay [1] and 91% (active) in assay [4]. Besides, the inhibition was -1% in assay [2] and -3% in assay [3]. The outcome in assay [5], in assay [6], in assay [7] and in assay [8] was inactive.
In the case of `CN(C)CCOc1ccc(-n2c(-c3nonc3N)nc3cncc(-c4ccc(F)cc4)c32)cc1`, the growth inhibition in assay [1] was 7%; in assay [4], 97% (active). For the same compound, the results for the inhibition in assay [2] and in assay [3] were 10% and 5%, respectively. The outcome in assay [5], in assay [6], in assay [7] and in assay [8] was inactive.
As for `COc1ccc(OCc2ccccn2)c(C2CCN(CCCCNC(=O)c3ccc(NC(=O)c4ccc(Cl)cc4)cc3)CC2)c1`, the growth inhibition in assay [1] is 71% (active); in assay [4], 98% (active). Also, the results for the inhibition in assay [2] and in assay [3] were 18% and 4%, respectively. The outcome in assay [5], in assay [6], in assay [7] and in assay [8] was inactive.
Turning to `O=C(C=Cc1ccc(Cl)c(Cl)c1)NCCCCCN1CCC(CCNS(=O)(=O)c2ccc(Br)cc2)CC1`, the figures for the growth inhibition in assay [1] and in assay [4] were -1% and 91% (active), respectively. Also, the results for the inhibition in assay [2] and in assay [3] were 58% (active) and 5%, respectively. Further, the result in assay [5], in assay [6], in assay [7] and in assay [8] was inactive.
Take `O=S(=O)(Nc1cccc(CCN2CCCCC2CCN2CCCC2)c1)c1cccc2ccccc12` (stereo not given): the growth inhibition in assay [1] is 6%; in assay [4], 97% (active). Also, the inhibition in assay [2] is 23%; in assay [3], 3%. The result in assay [5], in assay [6], in assay [7] and in assay [8] was inactive.
In the case of `COc1cc2nc(NCCCO)nc(Nc3ccc(Oc4ccccc4)cc3)c2cc1OC`, the growth inhibition in assay [1] and in assay [4] was 101% (active) each time. For the same compound, the inhibition was 24% in assay [2] and 0% in assay [3]. Also, the result in assay [5], in assay [6], in assay [7] and in assay [8] was inactive.
On to `CC(C)CCN=C(N)c1ccc(OCCCCCOc2ccc(C(N)=NCCC(C)C)cc2)cc1`, for which the results for the growth inhibition in assay [1] and in assay [4] were 94% (active) and 98% (active), respectively. Besides, the inhibition in assay [2] and in assay [3] was 5% each time. In addition, the outcome in assay [5], in assay [6], in assay [7] and in assay [8] was inactive.
As for `CN(C)Cc1cccc(-c2ccc(NC(=O)c3ccc4c(=O)n(Cc5ccoc5)cnc4c3)cc2)c1`, the growth inhibition in assay [1] is 9%; in assay [4], 98% (active). Moreover, the inhibition in assay [2] was 54% (active); in assay [3], 3%. The outcome in assay [5], in assay [6], in assay [7] and in assay [8] was inactive.
Turning to `Oc1ccc(CCNCCCCNCCc2ccc(Cl)cc2)cc1O`, the growth inhibition is -1% in assay [1] and 94% (active) in assay [4]. Further, the inhibition in assay [2] is 33%; in assay [3] it was -1%. Further, the outcome in assay [5], in assay [6], in assay [7] and in assay [8] was inactive.
